System: VDR:RXRa (NR concentration 270 nM, RXRa partner concentration 90 nM)
Test: PBM binding z-score (relative to random genomic background probes); higher = stronger binding; sequences stand for … in GC…GCGATTGACAGCGTAGAATGAAGG
Protocol: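 Protein-binding microarray (Agilent 4x180K custom design, double-stranded 60-nt probes: 5' GC cap, 34-nt variable region, 24-nt constant primer region; full probe sequence given). Purified or IVT nuclear receptor:RXRα heterodimers (3:1 NR:RXRα, mostly 270:90 nM) or homodimers were incubated for 1 h in PBS with 2% milk and no ligand, then detected with Alexa488 antibodies. Fluorescence from o1-orientation probes (~5 replicates averaged) was converted to z-scores against 500 random hg19 background probes. Variable regions are seed direct-repeat (DR0–DR5) sites, all their single-nucleotide variants and half-site ablations.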

**Q.** For CGTCCAAGGTCAGCAGGTCACTGAAAGCGACGTG, which PBM binding z-score is on record?
**A.** 4.5

**Q.** CGAACTAGGTAACCAGGACAGTGAAGAGGTTGGA was tested. Which PBM binding z-score did it give?
**A.** -0.0408

**Q.** How did the PBM binding z-score turn out when CTTTACGGGTCAAGGTTATAGCACGGGTGGTACG was run?
**A.** 3.8

**Q.** Which PBM binding z-score does the source give for CCGAGTAGGTTACGAGGGGGCATTCACTGCGAAT here?
**A.** 4.98

**Q.** Which PBM binding z-score does the source give for CTATGTAGGTTAAGGGGGTCATACAGTTTGAAAG here?
**A.** 7.05

**Q.** Which PBM binding z-score does the source give for TAGCCTAGGTCATTCAGGCGCCAGTATAGAAAGC here?
**A.** 2.53

**Q.** Which PBM binding z-score does the source give for CCGAGTAGGTTACGAGGGGGCATTTAGTGCGAAT here?
**A.** 4.94

**Q.** With CAAACTAGGTCACAGAGGTCAAAGTTCGTGCGTA as the sequence, how does the PBM binding z-score read?
**A.** 8.36

**Q.** CGTCTAAGGTCAAAGGTCAGTGAAGAGATGACGG was tested. Which PBM binding z-score did it give?
**A.** 6.78

**Q.** How did the PBM binding z-score turn out when CAAAGTAGGTCACCGGAAGGTCAAAGTCCGCATG was run?
**A.** 6.18

**Q.** With CCTCGGAGGTCAGAAGGTCAGAGCTGTCCGCTTT as the sequence, how does the PBM binding z-score read?
**A.** 4.38

**Q.** How did the PBM binding z-score turn out when TCTAGTTCGTCACGGAGGTCACACACGACGGGTA was run?
**A.** 4.68

**Q.** For CTATGTAGGTTAAGTGGGTCATTCAGTTTGAAAG, which PBM binding z-score is on record?
**A.** 4.99

**Q.** TTACCAAGGTGAACTGAGGTCGTTGATCCAACTC was tested. Which PBM binding z-score did it give?
**A.** 5.77

**Q.** For CTAACTAGGTCACCAGGACAGTGAAGAGGTTGGA, which PBM binding z-score is on record?
**A.** 2.06

**Q.** Which PBM binding z-score does the source give for CCGAGTAGGTTACCAGGGGGCATTCAGTGCGAAT here?
**A.** 4.94

**Q.** With TAGCATAGGTCATGCGGGCCAGTATAGTGTCGGC as the sequence, how does the PBM binding z-score read?
**A.** 4.32

**Q.** For AGTCAAAGTTCAGGACGAGGTAAAGTAAAGCACG, which PBM binding z-score is on record?
**A.** 3.01

**Q.** How did the PBM binding z-score turn out when CCTACTGGGCCAAAAATGTCATTGATGCCGATAA was run?
**A.** 0.0323

**Q.** For CGTACTAGGTCAAAGGACAGTGAAAGGCGACGTA, which PBM binding z-score is on record?
**A.** 1.33

**Q.** With GCTGCTAGGTCAACTGAGGGTCAGCTAAAGCTCG as the sequence, how does the PBM binding z-score read?
**A.** 4.26

**Q.** How did the PBM binding z-score turn out when ATCTCTAGGTGAAAGTTCAGTGAATCCCGAGGAT was run?
**A.** 1.83

**Q.** Which PBM binding z-score does the source give for ATATGTAGGTTAGGGTCATTGAGAAAGTAGGGAA here?
**A.** 4.27

**Q.** For CCGATTAGGTTACGAGGGGGCATTCAGTGCGAAT, which PBM binding z-score is on record?
**A.** 5.1

**Q.** With CGACCTAGGTCACCAGGACAGTGAAGAGGTTGGA as the sequence, how does the PBM binding z-score read?
**A.** 2.68

**Q.** TCTTGTAGATCAAAGGTTAAGACAGCCGAAGCCT was tested. Which PBM binding z-score did it give?
**A.** 1.68

**Q.** How did the PBM binding z-score turn out when GGAACTAGGGCAAAGTTGATAGCATCTGTCGACG was run?
**A.** -0.0768

**Q.** For CTATGTAGGTTAAGGGGGTCCTTCAGTTTGAAAG, which PBM binding z-score is on record?
**A.** 3.98

**Q.** How did the PBM binding z-score turn out when TCTAGTAGGTTACGGGGGCATTCAGGGATGAAGA was run?
**A.** 4.39

**Q.** How did the PBM binding z-score turn out when CGTCCAAGGTCAGCAGGTGAGTGAAAGCGACGTG was run?
**A.** 2.67

**Q.** With CCTGCTAGGTCAATGGTCAGCTAAAGCAGCTCGC as the sequence, how does the PBM binding z-score read?
**A.** 1.02

**Q.** With TCGAGTATGTTACGGGGGCATTCAGGGATGAAGA as the sequence, how does the PBM binding z-score read?
**A.** 3.48

**Q.** With CGAACTAGGTCAGCAGGACAGTGAAGAGGTTGGA as the sequence, how does the PBM binding z-score read?
**A.** 0.428

**Q.** TCGAGGAGGTTACGGGGGCATTCAGGGATGAAGA was tested. Which PBM binding z-score did it give?
**A.** 5.08

**Q.** How did the PBM binding z-score turn out when CGTCCAAGGTCAAAGGTCAGGGAAGAGATGACGG was run?
**A.** 6.71

**Q.** For TGAATGAGGTTTAAGATCAGGGAACGTGGCGTCG, which PBM binding z-score is on record?
**A.** -0.255

**Q.** How did the PBM binding z-score turn out when TCGAGTAGGTTACGGGGGCATTCATGGATGAAGA was run?
**A.** 3.71

**Q.** With CATACAGGGTCCGCTAGGCCAGAGTAGGGACGGC as the sequence, how does the PBM binding z-score read?
**A.** -0.537

**Q.** For GATACAAGGTCAGCTAGAGGCCAGAGTATGGAAA, which PBM binding z-score is on record?
**A.** 3.19

**Q.** With CGAACTAGGTCACCAGGGCAGTGAAGAGGTTGGA as the sequence, how does the PBM binding z-score read?
**A.** 2.32

Reference: the supplement of paper PMC6555819
